Drawing on the supplement of paper PMC9492666, this text covers relative cell viability for 33 molecules.

Counter-ions that a name gives are not always drawn.
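Further: viability read out with the CCK-8 kit in 96-well plates, screening a set of 303 compounds acting on lipid metabolism targets.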

The assay relates to HCC1937. In words: relative cell viability, compound alone, vs DMSO (fraction of DMSO control); higher = less growth inhibition. The note with it: 72 h.
With `O=C(O)CC[C@H](O)C(=O)O` [L-2-Hydroxyglutaric acid disodium], the relative cell viability was 1.04.
The result for `O=C(O)C(O)Cc1ccc(O)c(O)c1` (stereo not drawn) [Sodium Danshensu] reads 0.718; that for `COc1ccc(N(C(=O)Nc2c(C)cccc2C)c2cc(Nc3ccc(N4CCN(C)CC4)cc3)ncn2)c(OC)c1`, 0.915.
The result for `O=C(O)c1cccc(N=Nc2c(O)[nH]c3ccc(S(=O)(=O)NCc4ccc(F)cc4)cc23)c1` reads 0.885; that for `CCCCCCCCCCCC1=C(O)C(=O)C=C(O)C1=O` [Embelin], 1.08; that for `O=C(NN1CCCCC1)c1nn(-c2ccc(Cl)cc2Cl)c(-c2ccc(C#Cc3ccc(C(F)(F)F)cc3)s2)c1CNS(=O)(=O)N1CCCC1`, 1.01.
`COc1ccc(C(=O)/C=C/c2ccccc2)cc1` [4'-Methoxychalcone] showed a relative cell viability of 0.73.
To `COc1cc(O)c2c(c1)O[C@H](c1ccc(O)cc1)CC2=O` [Sakuranetin] belongs 0.627.
The result for `O=C(O)c1ccnc(N2CC(O)(c3ccc(OCc4c(-c5c(Cl)cccc5Cl)noc4C4CC4)cc3Cl)C2)c1` [Cilofexor] reads 0.661; that for `C[C@H](CCC(=O)O)[C@H]1CC[C@H]2[C@@H]3CC[C@@H]4C[C@H](O)CC[C@]4(C)[C@H]3CC[C@]12C` [Lithocholic acid], 1.16; that for `CC(C)OC(=O)C(C(=O)OC(C)C)=C1SC=CS1` [Malotilate], 0.686.
Consider `O=C(Nc1ccncc1)c1cc([N+](=O)[O-])ccc1Cl`, for which the relative cell viability was 0.81.
The result for `O=C(Nc1cccnc1)N1CCC(Cc2cccc(Oc3ccc(C(F)(F)F)cn3)c2)CC1` reads 1.14; that for `CCCCC[C@H](O)CC(=O)CCc1ccc(O)c(OC)c1` [6-Gingerol], 0.646.
On to `CCCC[S+]([O-])c1sc2nc(-c3cccs3)cc(-c3ccccc3)c2c1N` (stereo not drawn), for which the relative cell viability was 0.85.
Molecule `CC(C)(Oc1ccc(C(=O)c2ccc(Cl)cc2)cc1)C(=O)O` [Choline Fenofibrate] gave a relative cell viability of 0.928.
Molecule `C[N+](C)(C)CC(O)CC(=O)[O-]` (stereo not drawn) [L(-)-Carnitine] gave a relative cell viability of 0.738.
To `O=C(O)c1cc2c(Cl)c(N3CCN(S(=O)(=O)c4c(Cl)cccc4Cl)CC3)ccc2o1` [Vonafexor] belongs 1.16; to `CC(C)OC(=O)CCC/C=C\C[C@@H]1[C@@H](CC[C@@H](O)CCc2ccccc2)[C@H](O)C[C@@H]1O` [Latanoprost], 1.43.
The result for `COC(=O)c1sccc1S(=O)(=O)Nc1ccc(Nc2ccccc2)cc1OC` reads 0.795; that for `COC(=O)c1cc(Cl)c(O)c(S(=O)(=O)Nc2cc(-c3ccccc3)c(F)cc2F)c1`, 0.737.
In the case of `O=P(O)(O)OC(CO)CO` [β-Glycerol phosphate disodium salt pentahydrate], the relative cell viability is 0.636.
As to `CCCCCCCCCCCCCCOc1ccc(C(=O)OCC(=O)N(C)CC(=O)OCC)o1` [Olumacostat Glasaretil], the relative cell viability was 0.812.
To `O=C(O)CN(CC(=O)O)c1ccccc1OCCOc1ccccc1N(CC(=O)O)CC(=O)O` belongs 0.633; to `Nc1ncnc2c1ncn2C1OC(COP(=O)(O)O)C(O)C1O` (stereo not drawn) [Adenosine 5'-monophosphate monohydrate], 1.09; to `C/C=C(\CC[C@@H](C)[C@H]1CC[C@H]2[C@@H]3CC=C4C[C@@H](O)CC[C@]4(C)[C@H]3CC[C@]12C)C(C)C` [Fucosterol], 1.
As for `CC1=C(/C=C/C(C)=C/C=C/C(C)=C/C=C/C=C(C)/C=C/C=C(C)/C=C/C2=C(C)C(=O)[C@@H](O)CC2(C)C)C(C)(C)C[C@H](O)C1=O` [Astaxanthin], the relative cell viability turned out to be 1.01.
In turn, `CNC(=O)c1cccc(NC(=O)N2CCC(Oc3ccccc3Cl)CC2)c1` came in with a relative cell viability of 0.991.
To `COC(=O)/C=C/c1cccc(N(Cc2ccc(-c3ccc(N(C)C)cc3)cc2)C(=O)C2CCCCC2)c1` [Fexaramine] belongs 0.805.
The result for `O=C(O)CCn1c2c(c3ccccc31)C[C@H](NS(=O)(=O)c1ccc(F)cc1)CC2` [Ramatroban] reads 0.711.
To `NC(=O)c1cccc(-c2cccc(OC(=O)NC3CCCCC3)c2)c1` belongs 0.822; to `COc1cc(C(C)=O)ccc1O` [Acetovanillone], 0.833.
For `CC(C)=CCC[C@](C)(O[C@@H]1O[C@H](CO)[C@@H](O)[C@H](O)[C@H]1O)[C@H]1CC[C@]2(C)[C@@H]1[C@H](O)C[C@@H]1[C@@]3(C)CC[C@H](O[C@@H]4O[C@H](CO)[C@@H](O)[C@H](O)[C@H]4O[C@@H]4O[C@H](CO)[C@@H](O)[C@H](O)[C@H]4O)C(C)(C)[C@@H]3CC[C@]12C` [Ginsenoside Rd], the relative cell viability is 0.834.
